Data from PubChem BioAssay (EPA / NIEHS).
Active and inactive are the calls of the source. How the source made its calls: active means hit-call score of the fitted dose curve at least 0.9, where 1 is the maximum; inactive means score below 0.9.

Columns and labels:
Conditions in all cases: mRNA level, 48 h; actives raise or lower the signal
[1] = read-out: Glutathione S-transferase M3 (GSTM3), GSTM3 (gene 2947); experiment: LTEA_HepaRG_GSTM3: Life Technologies and Expression Analysis (LTEA) Assay for Glutathione S-transferase M3 (GSTM3) using HepaRG (AID 2283501)
Procedure, shortened: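 Expression of GSTM3 is determined by qRT-PCR in human liver HepaRG cells treated 48 h with an 8-point half-log range from 100 uM in 0.5% DMSO.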

[2] = read-out: Heat shock 70 kDa protein 1 (HSPA1A), gene 3303; experiment: LTEA_HepaRG_HSPA1A: Life Technologies and Expression Analysis (LTEA) Assay for Heat shock 70 kDa protein 1 (HSPA1A) using HepaRG (AID 2283502)
Procedure, shortened: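 Differentiated human HepaRG cells in serum-free induction medium were exposed in duplicate for 48 h to eight concentrations (top 100 uM, half-log steps, 0.5% DMSO). HSPA1A mRNA was quantified by qRT-PCR, normalized to ACTB, GAPDH and POLR2A, and fitted bidirectionally against DMSO.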

[3] = read-out: Hypoxia-inducible factor 1-alpha (Homo sapiens) (UniProt Q16665); experiment: LTEA_HepaRG_HIF1A: Life Technologies and Expression Analysis (LTEA) Assay for Hypoxia-inducible factor 1 (HIF1A) Trancription factor using HepaRG (AID 2283503);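 further: HIF1A transcript by TaqMan qRT-PCR normalized to ACTB GAPDH and POLR2A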
Procedure, shortened: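 HepaRG, 48 h exposure, 8-pt half-log series from 100 uM, 0.5% DMSO vehicle, duplicates. Readout: HIF1A transcript by qRT-PCR (Fluidigm array), housekeeping-normalised. Bidirectional curve fit vs DMSO baseline.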

[4] = read-out: 3-Hydroxy-3-Methylglutaryl-CoA Synthase 2 (HMGCS2), HMGCS2 (gene 3158); experiment: LTEA_HepaRG_HMGCS2: Life Technologies and Expression Analysis (LTEA) Assay for 3-Hydroxy-3-Methylglutaryl-CoA Synthase 2 (HMGCS2) using HepaRG (AID 2283504)
Procedure, shortened: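 This steatosis marker was read as HMGCS2 mRNA change in HepaRG cells treated 48 h with up to 100 uM chemical. Normalisation used housekeeping genes; activity in either direction was fitted relative to 0.5% DMSO vehicle.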

HGF (gene 3082) = experiment: LTEA_HepaRG_HGF: Life Technologies and Expression Analysis (LTEA) Assay for Hepatocyte Growth Facto (HGF) using HepaRG (AID 2283505)
Procedure, shortened: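 Using HepaRG monolayers kept in 0.5% DMSO, chemicals were tested in duplicate over eight half-log concentrations from 100 uM for 48 h. Endpoint: HGF mRNA change relative to DMSO, normalized to ACTB/GAPDH/POLR2A.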

[5] = read-out: Insulin Like Growth Factor 1 (IGF1), IGF1 (gene 3479); experiment: LTEA_HepaRG_IGF1: Life Technologies and Expression Analysis (LTEA) Assay for Insulin Like Growth Factor 1 (IGF1) using HepaRG (AID 2283506)
Procedure, shortened: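 Differentiated human HepaRG cells were dosed for 48 h in serum-free induction medium with 0.5% DMSO, eight half-log concentrations up to 100 uM, in duplicate. IGF1 mRNA was quantified by qRT-PCR normalized to ACTB, GAPDH, POLR2A; bidirectional fitting versus DMSO.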

[6] = read-out: Intercellular Adhesion Molecule 1 (ICAM1), ICAM1 (gene 3383); experiment: LTEA_HepaRG_ICAM1: Life Technologies and Expression Analysis (LTEA) Assay for Intercellular Adhesion Molecule 1 (ICAM1) using HepaRG (AID 2283507)
Procedure, shortened: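 Using the human liver line HepaRG, compounds are tested in duplicate over 48 h at concentrations up to 100 uM. Expression is determined by TaqMan qRT-PCR, normalized to endogenous controls, and analysed relative to 0.5% DMSO vehicle.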

[7] = read-out: Interleukin 6 (IL6), IL6 (gene 3569); experiment: LTEA_HepaRG_IL6: Life Technologies and Expression Analysis (LTEA) Assay for Interleukin 6 (IL6) using HepaRG (AID 2283509)
Procedure, shortened: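 HepaRG cells exposed in duplicate for 48 h to eight half-log concentrations, top 100 uM, in 0.5% DMSO serum-free induction medium. mRNA measured by qRT-PCR, normalized to ACTB, GAPDH and POLR2A. Bidirectional fit versus DMSO.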

[8] = read-out: Interleukin 6 Receptor (IL6R), IL6R (gene 3570); experiment: LTEA_HepaRG_IL6R: Life Technologies and Expression Analysis (LTEA) Assay for Interleukin 6 Receptor (IL6R) using HepaRG (AID 2283510)
Procedure, shortened: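 Differentiated human HepaRG cells, plated 48 h then switched to serum-free induction medium, were dosed in duplicate for 48 h at eight half-log concentrations up to 100 uM in 0.5% DMSO. IL6R mRNA quantified by qRT-PCR, normalized to ACTB/GAPDH/POLR2A; bidirectional fit versus DMSO.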

[9] = read-out: Potassium channel subfamily K member 1 (KCNK1), KCNK1 (gene 3775); experiment: LTEA_HepaRG_KCNK1: Life Technologies and Expression Analysis (LTEA) Assay for Potassium channel subfamily K member 1 (KCNK1) using HepaRG (AID 2283511)
Procedure, shortened: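 Differentiated HepaRG cells, 48 h exposure in serum-free induction medium with 0.5% DMSO; 8 concentrations, half-log from 100 uM, duplicate. KCNK1 mRNA by qRT-PCR, normalized to ACTB, GAPDH, POLR2A; bidirectional fit vs DMSO.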

[10] = read-out: Keratin 19 (KRT19), KRT19 (gene 3880); experiment: LTEA_HepaRG_KRT19: Life Technologies and Expression Analysis (LTEA) Assay for Keratin 19 (KRT19) using HepaRG (AID 2283512)
Procedure, shortened: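 Readout is qRT-PCR of KRT19 mRNA, normalized to ACTB, GAPDH and POLR2A, from HepaRG cells treated 48 h with eight-point half-log dilutions topping at 100 uM. Activity in either direction is scored relative to 0.5% DMSO vehicle.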

[11] = read-out: Lipase C (LIPC), LIPC (gene 3990); experiment: LTEA_HepaRG_LIPC: Life Technologies and Expression Analysis (LTEA) Assay for Lipase C (LIPC) using HepaRG (AID 2283514)
Procedure, shortened: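 HepaRG cells, 48 h after plating, treated in duplicate for 48 h in serum-free induction medium over 8 half-log concentrations from 100 uM, 0.5% DMSO. LIPC mRNA by TaqMan qRT-PCR normalized to ACTB/GAPDH/POLR2A; bidirectional fit versus DMSO.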

[12] = read-out: Lipoprotein lipase (LPL), LPL (gene 4023); experiment: LTEA_HepaRG_LPL: Life Technologies and Expression Analysis (LTEA) Assay for Lipoprotein lipase (LPL) using HepaRG (AID 2283515)
Procedure, shortened: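 Differentiated HepaRG cells, plated 48 h, then exposed 48 h in serum-free induction medium to 8 concentrations (top 100 uM, half-log steps) in 0.5% DMSO, duplicate. LPL mRNA measured by qRT-PCR, normalized to ACTB, GAPDH and POLR2A.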

[13] = read-out: MicroRNA 122 (MIR122), gene 406906; experiment: LTEA_HepaRG_MIR122: Life Technologies and Expression Analysis (LTEA) Assay for MicroRNA 122 (MIR122) using HepaRG (AID 2283516); further: the transcript read is the microRNA miR-122
Procedure, shortened: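 Differentiated human HepaRG cells were exposed 48 h in serum-free induction medium to eight half-log concentrations (top 100 uM, 0.5% DMSO). Transcript level was measured by TaqMan qRT-PCR, normalized to ACTB, GAPDH and POLR2A, and fitted bidirectionally versus DMSO.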

[14] = read-out: matrix metalloproteinase-10 (MMP10), MMP10 (gene 4319); experiment: LTEA_HepaRG_MMP10: Life Technologies and Expression Analysis (LTEA) Assay for matrix metalloproteinase-10 (MMP10) using HepaRG (AID 2283517)
Procedure, shortened: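 Differentiated HepaRG cells in serum-free induction medium exposed 48 h in duplicate to 8-point half-log series up to 100 uM in 0.5% DMSO. mRNA quantified by qRT-PCR, normalised to ACTB, GAPDH, POLR2A; bidirectional fit versus DMSO.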

MYC, MYC (gene 4609) = experiment: LTEA_HepaRG_MYC: Life Technologies and Expression Analysis (LTEA) Assay for MYC using HepaRG (AID 2283518)
Procedure, shortened: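 Expression changes were scored by TaqMan qRT-PCR with ACTB, GAPDH and POLR2A normalization. Cultures in serum-free induction medium received duplicate 8-point concentration series, highest 100 uM, for 48 h; DMSO (0.5%) served as baseline.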

[15] = read-out: matrix metalloproteinase-3 (MMP3), MMP3 (gene 4314); experiment: LTEA_HepaRG_MMP3: Life Technologies and Expression Analysis (LTEA) Assay for matrix metalloproteinase-3 (MMP3) using HepaRG (AID 2283519)
Procedure, shortened: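 HepaRG cells (~100,000/well) in serum-free induction medium were dosed in duplicate for 48 h with an 8-point half-log series from 100 uM, 0.5% DMSO. MMP3 mRNA was quantified by Fluidigm TaqMan qRT-PCR, normalized to three housekeeping genes.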

[16] = read-out: Paternally Expressed 10 (PEG10), PEG10 (gene 23089); experiment: LTEA_HepaRG_PEG10: Life Technologies and Expression Analysis (LTEA) Assay for Paternally Expressed 10 (PEG10) using HepaRG (AID 2283520)
Procedure, shortened: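 Differentiated HepaRG cells, plated 48 h then switched to serum-free induction medium, were exposed in duplicate for 48 h to eight half-log concentrations topping at 100 uM in 0.5% DMSO. PEG10 mRNA was quantified by TaqMan qRT-PCR, normalised to ACTB, GAPDH and POLR2A.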

Measured: AC50

Chain of Hypoxia-inducible factor 1-alpha (Homo sapiens) (Q16665 whole entry, looked up): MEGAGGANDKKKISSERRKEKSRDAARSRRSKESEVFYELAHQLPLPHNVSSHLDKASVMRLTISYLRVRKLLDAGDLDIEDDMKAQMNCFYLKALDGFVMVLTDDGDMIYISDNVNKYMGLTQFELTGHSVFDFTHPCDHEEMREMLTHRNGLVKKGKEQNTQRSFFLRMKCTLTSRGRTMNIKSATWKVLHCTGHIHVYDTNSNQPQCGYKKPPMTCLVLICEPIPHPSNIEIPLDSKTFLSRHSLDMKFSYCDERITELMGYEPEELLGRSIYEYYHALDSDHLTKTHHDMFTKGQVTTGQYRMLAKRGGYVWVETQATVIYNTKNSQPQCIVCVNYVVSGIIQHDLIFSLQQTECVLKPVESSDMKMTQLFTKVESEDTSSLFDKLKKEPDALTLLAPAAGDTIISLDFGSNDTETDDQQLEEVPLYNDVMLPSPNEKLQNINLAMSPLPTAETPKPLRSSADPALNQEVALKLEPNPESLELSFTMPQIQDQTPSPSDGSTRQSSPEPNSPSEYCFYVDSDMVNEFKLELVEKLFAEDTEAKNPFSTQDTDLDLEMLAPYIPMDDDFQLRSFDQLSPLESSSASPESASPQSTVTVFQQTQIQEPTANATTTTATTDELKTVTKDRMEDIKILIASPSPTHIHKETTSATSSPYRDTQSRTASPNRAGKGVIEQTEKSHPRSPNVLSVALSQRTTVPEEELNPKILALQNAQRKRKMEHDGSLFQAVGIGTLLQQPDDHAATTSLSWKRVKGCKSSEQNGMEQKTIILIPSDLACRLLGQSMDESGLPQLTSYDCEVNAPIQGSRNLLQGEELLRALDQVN

COC(=O)C(C)Oc1ccc(Oc2ccc(Cl)cc2Cl)cc1 (stereo unspecified)
active: [4] 17.5 µM | [10] 77 µM | [12] 27.6 µM | [16] 10.4 µM
inactive: all other assays above

CS/C(C)=N/OC(=O)N(C)SN(C)C(=O)O/N=C(\C)SC
not listed: [15]
inactive: all other assays above

C=CCC1=C(C)[C@@H](OC(=O)[C@@H]2[C@@H](C=C(C)C)C2(C)C)CC1=O
active: [4] 50 µM | [5] 50 µM | [11] 81.5 µM | [16] 22.6 µM
not listed: [15]
inactive: all other assays above

COP(N)(=O)SC (stereo unspecified)
not listed: [15]
inactive: all other assays above

COC(=O)N(OC)c1ccccc1COc1ccn(-c2ccc(Cl)cc2)n1
inactive: HGF (gene 3082) | [8] | [12] | MYC, MYC (gene 4609)
active: [1] 80.3 µM | [2] 12 µM | [3] 50 µM | [4] 75.3 µM | [5] 68.1 µM | [6] 81.2 µM | [7] 83.9 µM | [9] 86.2 µM | [10] 23.3 µM | [11] 50 µM | [13] 76.1 µM | [14] 78.1 µM | [15] 26.5 µM | [16] 17 µM

CC(Oc1ccc(Cl)cc1Cl)C(=O)O (stereo unspecified)
not listed: [15]
inactive: all other assays above

COP(=S)(OC)Oc1nc(Cl)c(Cl)cc1Cl
active: [16] 69 µM
not listed: [15]
inactive: all other assays above

CCCCC(CC)COC(=O)c1ccccc1C(=O)OCC(CC)CCCC (stereo unspecified)
not listed: [15]
inactive: all other assays above

CNC(=S)S
inactive: all assays above

CC(C)Oc1cc(-n2nc(C(C)(C)C)oc2=O)c(Cl)cc1Cl
active: [4] 61.9 µM | [5] 28.7 µM | [10] 50 µM | [11] 50 µM | [12] 85.5 µM | [13] 50 µM | MYC, MYC (gene 4609) 89.1 µM | [16] 5.57 µM
not listed: [15]
inactive: all other assays above

CCOC(=O)C(Cl)Cc1cc(-n2nc(C)n(C(F)F)c2=O)c(F)cc1Cl (stereo unspecified)
not listed: [11] | [15]
inactive: all other assays above

Cc1ccc(-c2c(Cl)nc(C#N)n2S(=O)(=O)N(C)C)cc1
active: [1] 50 µM | [4] 28.7 µM | HGF (gene 3082) 86 µM | [5] 50 µM | [7] 13.2 µM | [9] 50 µM | [10] 22.3 µM | [11] 50 µM | [13] 10.2 µM | MYC, MYC (gene 4609) 13.1 µM | [16] 7.7 µM
inactive: [2] | [3] | [6] | [8] | [12] | [14]
